For test [1], the target named is Lysosomal acid glucosylceramidase (Homo sapiens) (UniProt P04062). The test is described as follows: Glucocerebrosidase-p2 (AID 348; in the data active = potency below about 10 µM; also: potency is read from the fitted curve at half-maximal effect). The note with it: purified GBA, blue fluorogenic substrate, 40 min. Put shortly:
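Normal human glucocerebrosidase (0.2 nM) with blue fluorogenic substrate (80 uM final) in citrate/phosphate pH 5.9 with 10mM sodium taurocholate, 0.01% tween-20; 40 min RT, NaOH/glycine stop; fluorescence Ex 365/Em 440; AC50 from a titration from 0.6 nM upwards.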

The nature of test [2]: AP1 Signaling Pathway (AID 357; active = well fitted curve in either direction with a large enough effect, not every such curve was filed as active;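 also: ME-180 reporter cells stimulated with EGF at its EC50 level; % is scaled to controls: 0 for no effect and ±100 for the full control effect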). The note with it: ME-180 AP-1-bla reporter, EGF-induced, beta-lactamase ratio, 5 h; at 7.69 µM (top of the series) unless noted. Put shortly:
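Beta-lactamase reporter under AP-1 response element, ME-180 background. Stimulus: EC50 EGF. Compound exposure 5 h, 37 °C. Detection: CCF4, 2.5 h RT, 460/530 nm. Values: AC50 from titration.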

Test [3] has as its target Cytochrome P450 1A2 (Homo sapiens) (UniProt P05177). Briefly: p450-cyp1a2 (AID 410; calls by dose curve; also: potency is read from the fitted curve at half-maximal effect). The note with it: recombinant CYP1A2, luciferin-ME demethylation, luminescence; series mostly up to 57 µM. The essentials: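 20nM CYP1A2, 100uM Luciferin-ME (=Km), 100mM KPO4; cpd 10 min RT; +NADPH regen, 60 min RT; stop/detect 20 min; luminescence. Normalized to furafylline 57 uM = full inhibition.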

Test [4] in a line: NFAT Signaling Pathway (AID 444; active = well fitted curve in either direction with a large enough effect, not every such curve was filed as active;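 also: carbachol stimulus at about its EC50 of 1 µM final; % is scaled to controls: 0 for no effect and ±100 for the full control effect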). The following applies: Jurkat NFAT-bla M1, carbachol, beta-lactamase ratio, 5 h; at 7.69 µM (top of the series) unless noted. Put shortly:
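Jurkat cells carrying an NFAT-driven β-lactamase reporter and co-transfected muscarinic M1 receptor were treated with compound plus carbachol (1 uM final, an EC50 level) for 5 h at 37 °C. CCF4 loading followed for 1 h at RT; 460/530 nm ratio gave %activity.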

The nature of test [5]: Stat Signaling Pathway (AID 446; active = well fitted curve in either direction with a large enough effect, not every such curve was filed as active;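 also: ME-180 cervical cancer cells given 40 pM IL-6 alongside compound; SIE-controlled beta-lactamase reporter measured as 460/530 nm FRET emission ratio; % is scaled to controls: 0 for no effect and ±100 for the full control effect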). The note with it: ME-180 (cervical carcinoma) SIE beta-lactamase reporter, IL-6 stimulated, 5 h; at 7.69 µM (top of the series) unless noted. The essentials: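 Normalization used AC90 stimulation (300 pM IL-6) and AC90 inhibition (125 nM pan-JAK inhibitor at 40 pM IL-6). The underlying signal is SIE-driven beta-lactamase in ME-180 cells after 5 h IL-6 exposure with compound.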

Test [6] has as its target Glucocorticoid receptor (Homo sapiens) (UniProt P04150). Briefly: GR-GFP Redistribution (AID 450;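 active = compounds whose dose series gives a full or clear partial fitted curve of increased nuclear translocation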; also: potency is read from the fitted curve at half-maximal effect). The note with it: U2OS GR-GFP nuclear translocation, laser cytometry, 2 h.
For test [7] the target is unchanged. Briefly: GR-EFC Redistribution (AID 451; calls by dose curve; also: potency is read from the fitted curve at half-maximal effect). The note with it: CHO-K1 GR-EFC translocation, beta-gal luminescence, 2 h. The essentials: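 CHO-K1 cells stably expressing nuclear-localized β-gal enzyme acceptor and GR fused C-terminally to the enzyme donor fragment; ligand-driven nuclear translocation restores β-gal by complementation. Compounds titrated up to 46 uM final, 2 h at 37 °C; luminescence read.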

For test [8], the target named is Mitogen-activated protein kinase 10 (Mus musculus) (UniProt Q61831). Briefly: JNK3 AlphaScreen Assay (AID 530; active = well fitted curve in either direction with a large enough effect, not every such curve was filed as active;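 also: kinase came from lysate of stimulated human HepG2 cells; % is scaled to controls: 0 for no effect and ±100 for the full control effect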). The following applies: JNK3 lysate, c-Jun phosphorylation; series mostly up to 57.1 µM. Put shortly: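 Biotinylated GST-cJun(1-79) served as substrate for JNK3 in HepG2 lysates stimulated with IL-1beta and TNF-alpha. ATP was 10 uM final, pH 7.6. Ser73 phosphorylation was quantified by AlphaScreen (680 nm excitation).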
On the technique in general: In Alpha technology, singlet oxygen from a donor bead excites a nearby acceptor bead.

Test [9] has as its target Dual specificity protein kinase CLK4 (Homo sapiens) (UniProt Q9HAZ1). The test is described as follows: qHTS Assay for Inhibitors of CDC-like Kinase 4 (Kinase-Glo Assay) (AID 1770). Also: nearly all actives have a fitted effect of over 65% in size. Also: potency is read from the fitted curve at half-maximal effect. The note with it: recombinant Clk4, Kinase-Glo ATP depletion luminescence; series mostly up to 66.7 µM. The essentials:
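Luminescent ATP-depletion read-out (Kinase-Glo) after 4.5 h room-temperature reaction of Clk4 (25 nM final) with RS peptide (100 uM) and ATP (1 uM), pH 7.5 Tris buffer with MgCl2 and DTT.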
On the technique in general: Quantitative high-throughput screening tests each substance at several concentrations.

The target is the same in test [10]. Briefly: qHTS Assay for Inhibitors of CDC-like Kinase 4 (ADP-Glo Assay) (AID 1771). Also: nearly all actives have a fitted effect of over 70% in size. Also: potency is read from the fitted curve at half-maximal effect. The note with it: recombinant CLK4, ADP-Glo luminescence; series mostly up to 80 µM. The essentials: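 25 nM Clk4, 100 uM RS peptide, 1 uM ATP (final); 2 mM MgCl2, 0.5 mM EGTA, 2.5 mM DTT, 0.01% Triton X-100; 1 hr RT. ADP-Glo readout: ATP depletion 45 min, conversion/luciferase 30 min, luminescence.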

The target is the same in test [11]. Briefly: qHTS Assay for Inhibitors of CDC-like Kinase 4 (ADP-FP Assay) (AID 1795). Also: nearly all actives have a fitted effect of over 60% in size. Also: potency is read from the fitted curve at half-maximal effect. The note with it: Transcreener ADP fluorescence polarization; series mostly up to 50 µM. Put shortly: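 Kinase activity was measured as ADP production using Transcreener orange tracer (4 nM) and ADP antibody (1 ug/mL) fluorescence polarization, with ADP calculated from a calibration curve. The 1 h reaction contained 6.25 nM Clk4, 1 uM ATP and 100 uM RS peptide at pH 7.5 with Mg2+.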

For test [12], the target named is Ubiquitin carboxyl-terminal hydrolase 1 (Homo sapiens) (UniProt O94782). Briefly: Inhibitors of USP1/UAF1: Pilot qHTS (AID 504865).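 Also: rhodamine fluorescence freed from ubiquitin-rhodamine substrate followed over time; top concentration of the series differs between compounds; % is scaled to controls: 0 for no effect and ±100 for the full control effect; nearly all actives have a fitted effect of over 35% in size.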 The following applies: purified USP1/UAF1, Ub-rhodamine cleavage fluorescence; series mostly up to 54.9 µM. The essentials:
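Deubiquitinase activity followed as kinetic rhodamine fluorescence release from 150 nM Ub-Rho. 1 nM USP1/UAF1 with compound, after 15 min room-temperature preincubation, in HEPES pH 7.8 buffer containing TCEP, EDTA, BSA and Tween-20.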

Test [13] is described as follows: Primary qHTS for small molecule stabilizers of the endoplasmic reticulum resident proteome: Secreted ER Calcium Modulated Protein (SERCaMP) assay (AID 1508630). Also: % is scaled to controls: 0 for no effect and ±100 for the full control effect. The note with it: SH-SY5Y GLuc-SERCaMP (Gaussia luciferase released on ER calcium loss) secretion, thapsigargin, luminescence; series mostly up to 38.4 µM. Put shortly: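 The SH-SY5Y reporter protocol was run at 3 concentrations up to 38.3 uM (primary) or 11 concentrations (follow-up): 16 h compound, 100 nM thapsigargin for 4 h, then extracellular luciferase luminescence.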

For test [14], the target named is 3',5'-cyclic-AMP phosphodiesterase 4B (Homo sapiens) (UniProt Q07343). Briefly: qHTS Assay for Inhibitors of PDE-IV (AID 607; active = well fitted activation curve with a large enough effect in the main read-out, with a control signal flat, not every such curve was filed as active; also: % of control where 0% means no effect). The following applies: HEK293 ACTOne CNG channel cells, membrane potential fluorescence; series mostly up to 22.9 µM. Put shortly:
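HEK293 ACTOne cells with CNG channel (1000/well), endogenous PDE4; membrane potential dye, compounds up to 22.9 uM final. Fluorescence Ex 535/Em 590; RO 20-1724 (100 uM final) as reference.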

In test [15] the target is Cytochrome P450 3A4 (Homo sapiens) (UniProt P08684). Briefly: qHTS Assay for Activators of Cytochrome P450 3A4 (AID 885). Also: nearly all actives have a fitted effect of over 65% in size. The following applies: recombinant CYP3A4, Luciferin-PPXE luminescence, 60 min; series mostly up to 57.1 µM. Put shortly: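 Human CYP3A4 dealkylates Luciferin-PPXE to luciferin, which luciferase detection converts to light. Substrate was at its KM (25uM), buffer 200mM KPO4, reaction 60 min at RT.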
Sequence of Cytochrome P450 3A4 (Homo sapiens) (P08684 whole entry, looked up): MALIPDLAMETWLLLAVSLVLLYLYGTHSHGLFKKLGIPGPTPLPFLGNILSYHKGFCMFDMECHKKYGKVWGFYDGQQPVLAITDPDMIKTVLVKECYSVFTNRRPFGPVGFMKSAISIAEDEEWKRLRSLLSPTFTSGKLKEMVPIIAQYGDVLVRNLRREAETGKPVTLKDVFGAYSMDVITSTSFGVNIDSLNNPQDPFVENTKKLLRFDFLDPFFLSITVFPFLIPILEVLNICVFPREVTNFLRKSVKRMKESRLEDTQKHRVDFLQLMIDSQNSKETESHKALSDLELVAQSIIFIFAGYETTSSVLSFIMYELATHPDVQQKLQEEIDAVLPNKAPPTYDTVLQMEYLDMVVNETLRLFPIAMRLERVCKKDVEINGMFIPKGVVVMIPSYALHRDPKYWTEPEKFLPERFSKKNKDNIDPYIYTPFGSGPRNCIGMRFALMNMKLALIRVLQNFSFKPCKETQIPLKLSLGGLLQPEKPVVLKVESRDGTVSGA

Test [16] shares this target. The test is described as follows: qHTS Assay for Inhibitors and Substrates of Cytochrome P450 3A4 (AID 884). Also: potency is read from the fitted curve at half-maximal effect; nearly all actives have a fitted effect of over 50% in size. The following applies: recombinant CYP3A4, Luciferin-PPXE luminescence; series mostly up to 57.1 µM. The essentials: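 Luminescent readout of luciferin produced by CYP3A4 (20 nM) dealkylation of Luciferin-PPXE, 25 uM (its KM). NADPH-driven reaction ran 60 min at RT after 10 min compound preincubation; data scaled to 57 uM ketoconazole as 100% inhibition.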

Values without a mark were called inactive. Records with an inconclusive call do not appear. Active and inactive are the calls of the source. Unless noted, calls follow the shape of the dose curve; as a rule, active = well fitted curve in the direction sought with a large enough effect; inconclusive = small, poorly fitted or top-dose-only effect, or another doubt; inactive = no such curve, though single readings can be large; an effect the other way counts as inactive or inconclusive.

Sequence of Cytochrome P450 1A2 (Homo sapiens) (P05177 whole entry, looked up): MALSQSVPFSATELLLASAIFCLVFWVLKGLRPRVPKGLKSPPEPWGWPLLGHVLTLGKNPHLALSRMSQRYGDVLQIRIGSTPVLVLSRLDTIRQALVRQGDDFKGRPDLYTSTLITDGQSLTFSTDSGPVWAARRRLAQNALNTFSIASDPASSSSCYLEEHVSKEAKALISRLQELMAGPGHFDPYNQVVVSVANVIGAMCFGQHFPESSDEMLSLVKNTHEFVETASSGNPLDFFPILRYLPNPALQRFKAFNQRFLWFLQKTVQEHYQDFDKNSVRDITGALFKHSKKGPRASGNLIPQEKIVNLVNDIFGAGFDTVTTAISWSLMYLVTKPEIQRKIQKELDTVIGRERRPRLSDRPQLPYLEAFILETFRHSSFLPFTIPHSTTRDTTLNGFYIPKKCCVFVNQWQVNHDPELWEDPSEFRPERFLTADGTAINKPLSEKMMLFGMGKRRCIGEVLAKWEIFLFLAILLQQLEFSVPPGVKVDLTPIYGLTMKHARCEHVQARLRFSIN
Sequence of Ubiquitin carboxyl-terminal hydrolase 1 (Homo sapiens) (O94782 whole entry, looked up): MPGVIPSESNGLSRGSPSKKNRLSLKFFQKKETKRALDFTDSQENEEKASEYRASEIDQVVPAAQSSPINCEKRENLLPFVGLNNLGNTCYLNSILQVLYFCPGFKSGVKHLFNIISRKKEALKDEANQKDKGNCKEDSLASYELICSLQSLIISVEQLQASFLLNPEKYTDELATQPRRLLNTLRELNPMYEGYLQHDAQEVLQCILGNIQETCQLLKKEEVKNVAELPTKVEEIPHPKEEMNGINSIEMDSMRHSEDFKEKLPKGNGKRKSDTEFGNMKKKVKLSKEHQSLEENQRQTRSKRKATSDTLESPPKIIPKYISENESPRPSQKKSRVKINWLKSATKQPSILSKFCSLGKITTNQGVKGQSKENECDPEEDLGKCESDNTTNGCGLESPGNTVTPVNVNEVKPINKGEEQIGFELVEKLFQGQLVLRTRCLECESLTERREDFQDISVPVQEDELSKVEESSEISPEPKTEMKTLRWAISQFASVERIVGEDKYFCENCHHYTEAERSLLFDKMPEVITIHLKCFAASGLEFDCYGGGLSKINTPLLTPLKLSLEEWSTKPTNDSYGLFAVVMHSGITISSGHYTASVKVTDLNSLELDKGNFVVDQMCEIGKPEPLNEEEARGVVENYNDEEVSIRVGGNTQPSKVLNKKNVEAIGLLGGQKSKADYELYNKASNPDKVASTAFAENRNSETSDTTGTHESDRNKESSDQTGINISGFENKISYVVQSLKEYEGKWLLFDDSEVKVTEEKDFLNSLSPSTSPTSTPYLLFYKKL
Sequence of 3',5'-cyclic-AMP phosphodiesterase 4B (Homo sapiens) (Q07343 whole entry, looked up): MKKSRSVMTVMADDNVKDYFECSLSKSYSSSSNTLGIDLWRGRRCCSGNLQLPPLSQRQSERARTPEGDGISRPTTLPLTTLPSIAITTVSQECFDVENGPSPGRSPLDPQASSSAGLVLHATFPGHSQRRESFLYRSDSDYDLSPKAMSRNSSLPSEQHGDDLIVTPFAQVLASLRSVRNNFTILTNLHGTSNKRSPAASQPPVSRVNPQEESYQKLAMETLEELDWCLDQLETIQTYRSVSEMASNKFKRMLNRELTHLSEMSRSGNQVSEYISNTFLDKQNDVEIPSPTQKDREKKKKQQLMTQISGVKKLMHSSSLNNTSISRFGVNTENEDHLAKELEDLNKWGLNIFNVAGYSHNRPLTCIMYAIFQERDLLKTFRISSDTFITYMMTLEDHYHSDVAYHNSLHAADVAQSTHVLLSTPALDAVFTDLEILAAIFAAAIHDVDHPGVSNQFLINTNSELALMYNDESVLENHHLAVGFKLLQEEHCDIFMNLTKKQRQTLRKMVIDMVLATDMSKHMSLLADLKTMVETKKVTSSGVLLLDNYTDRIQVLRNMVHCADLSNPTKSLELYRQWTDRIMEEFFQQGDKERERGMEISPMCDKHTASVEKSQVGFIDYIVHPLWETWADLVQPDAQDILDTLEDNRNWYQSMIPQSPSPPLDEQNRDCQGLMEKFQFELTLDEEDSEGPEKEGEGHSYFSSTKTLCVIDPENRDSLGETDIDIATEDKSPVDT
Sequence of Glucocorticoid receptor (Homo sapiens) (P04150 whole entry, looked up, the tested form may be a part): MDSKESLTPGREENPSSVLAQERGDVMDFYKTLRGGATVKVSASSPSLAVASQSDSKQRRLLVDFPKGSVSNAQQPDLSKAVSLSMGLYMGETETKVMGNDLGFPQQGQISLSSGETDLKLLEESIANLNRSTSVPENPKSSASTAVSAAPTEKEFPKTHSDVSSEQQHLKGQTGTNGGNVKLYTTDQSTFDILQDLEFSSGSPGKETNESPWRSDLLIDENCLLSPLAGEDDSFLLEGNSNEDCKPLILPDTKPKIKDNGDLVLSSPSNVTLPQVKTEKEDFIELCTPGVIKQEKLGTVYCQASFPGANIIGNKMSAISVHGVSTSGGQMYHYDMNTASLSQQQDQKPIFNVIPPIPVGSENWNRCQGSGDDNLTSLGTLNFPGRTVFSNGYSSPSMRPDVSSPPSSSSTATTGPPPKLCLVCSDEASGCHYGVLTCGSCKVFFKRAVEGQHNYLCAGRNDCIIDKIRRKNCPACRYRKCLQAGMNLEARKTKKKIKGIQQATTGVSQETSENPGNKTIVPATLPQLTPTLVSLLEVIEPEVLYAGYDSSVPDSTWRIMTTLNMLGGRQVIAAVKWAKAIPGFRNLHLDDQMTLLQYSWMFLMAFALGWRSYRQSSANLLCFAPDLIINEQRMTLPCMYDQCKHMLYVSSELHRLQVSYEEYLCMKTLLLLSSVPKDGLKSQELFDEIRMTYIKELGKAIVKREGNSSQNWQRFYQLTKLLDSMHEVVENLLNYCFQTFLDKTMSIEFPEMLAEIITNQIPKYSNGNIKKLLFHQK
Sequence of Lysosomal acid glucosylceramidase (Homo sapiens) (P04062 whole entry, looked up): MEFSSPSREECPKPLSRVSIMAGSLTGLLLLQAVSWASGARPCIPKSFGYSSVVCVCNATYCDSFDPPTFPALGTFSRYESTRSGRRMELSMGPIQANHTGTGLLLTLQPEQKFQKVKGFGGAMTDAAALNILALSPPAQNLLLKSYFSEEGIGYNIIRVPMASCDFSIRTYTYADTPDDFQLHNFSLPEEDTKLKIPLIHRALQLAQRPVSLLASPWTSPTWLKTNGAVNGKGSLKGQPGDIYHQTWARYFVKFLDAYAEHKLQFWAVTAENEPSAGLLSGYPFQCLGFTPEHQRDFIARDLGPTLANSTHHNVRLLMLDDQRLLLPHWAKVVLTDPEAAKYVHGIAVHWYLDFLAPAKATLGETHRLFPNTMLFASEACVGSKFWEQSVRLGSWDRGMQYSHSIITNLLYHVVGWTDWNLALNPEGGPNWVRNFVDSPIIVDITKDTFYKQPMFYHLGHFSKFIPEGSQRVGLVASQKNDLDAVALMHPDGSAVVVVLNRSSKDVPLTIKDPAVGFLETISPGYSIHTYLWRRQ
Sequence of Dual specificity protein kinase CLK4 (Homo sapiens) (Q9HAZ1 whole entry, looked up): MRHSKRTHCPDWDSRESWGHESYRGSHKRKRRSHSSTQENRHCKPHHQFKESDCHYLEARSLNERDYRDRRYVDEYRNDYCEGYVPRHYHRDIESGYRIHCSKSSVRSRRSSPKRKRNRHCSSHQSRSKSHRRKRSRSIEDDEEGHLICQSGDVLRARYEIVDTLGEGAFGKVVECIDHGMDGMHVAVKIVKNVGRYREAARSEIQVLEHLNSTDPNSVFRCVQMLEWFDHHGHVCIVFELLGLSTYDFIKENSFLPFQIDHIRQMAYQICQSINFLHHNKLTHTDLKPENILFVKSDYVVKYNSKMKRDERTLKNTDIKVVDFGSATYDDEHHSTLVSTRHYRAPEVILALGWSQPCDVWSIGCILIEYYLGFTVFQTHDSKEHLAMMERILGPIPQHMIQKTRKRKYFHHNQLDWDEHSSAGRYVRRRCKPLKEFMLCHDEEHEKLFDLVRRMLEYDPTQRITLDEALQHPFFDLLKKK

As for `O=c1c(-c2cccc(Cl)c2)nc2cncnc2n1Cc1ccccc1`, the Potency in test [1] is above 11.4 µM; in test [3], 1 µM (active); in [6], above 9.22 µM; in test [7] it was above 46 µM. Moreover, the activity change, negative = inhibition is -3.36% in [2] and -0.741% in test [4]. Besides, the activity, negative = inhibition in test [5] was -3.65%. The Potency result in [8], in test [9], in test [10], in test [11] and in test [12] was “inactive” in each case. Moreover, the outcome in [13] was inactive.

As to `CN(C)C(=O)c1ccc(-c2nccc(NCc3ccccc3)n2)cc1`, the Potency in test [1] was above 11.4 µM; in test [3] it was 15.8 µM (active); in [6], above 46 µM; in test [7], above 46 µM. The activity change, negative = inhibition is -2.34% in [2] and 15.6% in test [4]. The activity, negative = inhibition in test [5] was -5.63%. The Potency entry in test [8], in test [14], in [15], in test [9], in test [10] and in test [11] was “inactive” throughout. Also, the Potency entry in test [12] was “inactive”. For the same compound, in [13], the outcome was inactive.

With `COc1ccccc1CNc1ccnc(-c2ccc(C(=O)N(C)C)cc2)n1`, the Potency in [1] was above 11.4 µM; in test [3], 12.6 µM (active); in test [6] it was above 46 µM; in [7] it was above 46 µM. Moreover, the activity change, negative = inhibition in [2] was -10.9%; in test [4], 4.15%. Further, the activity, negative = inhibition in test [5] is -1.46%. Besides, the Potency result in test [8], in test [14], in [15], in [9], in [10] and in test [11] was “inactive” in each case. Besides, the Potency entry in [12] was “inactive”. In addition, the result in test [13] was inactive.

Consider `COc1cccc(Cn2c(=O)c(-c3ccccc3)nc3cnc(OC)nc32)c1`, for which the Potency in [1] is above 11.4 µM; in test [3], 15.8 µM (active); in test [6], above 9.22 µM; in test [7], above 46 µM; in test [16], 7.94 µM (active). In addition, the figures for the activity change, negative = inhibition in [2] and in test [4] were -11.6% and -17.4%, respectively. The activity, negative = inhibition in [5] is 1.57%. Also, the Potency entry in test [8], in test [15], in test [9], in test [10], in test [11] and in test [12] was “inactive” in each case. The result in [13] was inactive.

`COCCn1c(=O)c(-c2cccs2)nc2cnc(OC)nc21`: the Potency in test [1] was above 11.4 µM; in test [3], 2.51 µM (active); in test [6], above 9.22 µM; in test [7], above 46 µM. In addition, the activity change, negative = inhibition in [2] was 6.04%; in test [4] it was 15.6%. For the same compound, the activity, negative = inhibition in test [5] was 6.32%. Besides, the Potency result in [8], in test [15], in test [9], in test [10], in test [11] and in test [12] was “inactive” each time. Further, the outcome in test [13] was inactive.

On to `Cc1cnc(CNc2ncnc3ccc(-c4ccc5c(c4)OCO5)cc23)cn1`, for which the Potency in [1] is above 11.4 µM; in [3], 0.398 µM (active); in [6] it was above 46 µM; in test [7] it was above 46 µM; in [9], 0.282 µM (active); in [10], 0.398 µM (active). The Potency in [11] was 0.224 µM (active). For the same compound, the activity change, negative = inhibition in test [2] is -18.1%; in test [4] it was 14.2%. Further, the activity, negative = inhibition in test [5] is -16.2%. The Potency result in test [14] and in [12] was “inactive” each time. The outcome in test [13] was inactive.

These data come from PubChem BioAssay (NCATS).
